One may read the AC50 as the concentration at which the activity in the assay is half-maximal.

Test [1] deals with Bile acid receptor (Homo sapiens) (UniProt Q96RI1). The test can be described thus: ATG_IR1_CIS: Attagene CIS-FACTORIAL HepG2 Assay for human Nuclear Receptor Subfamily 1 Group H Member 4 (NR1H4), IR1 submotif (AID 2282946). As to conditions: IR1 reporter transcription, actives raise or lower the signal. Summed up: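 Fluorescence of capillary-separated, HpaI-digested RT-PCR reporter products gave IR1-element mRNA induction in HepG2 cells 24 h after dosing. Endogenous transcription factors drove the cis-regulated reporters; activity was fitted bidirectionally against DMSO.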

The nature of test [2]: ATG_GRE_CIS: Attagene CIS-FACTORIAL HepG2 Assay for human Glucocorticoid Response Elements (GRE) (AID 2282947). The note with it: HepG2 GRE cis-reporter, Attagene multiplex mRNA; actives raise or lower the signal. The method, boiled down: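 Read-out: fluorescent reporter-transcript fragments separated by capillary electrophoresis after RT-PCR. Transiently transfected HepG2 cells carrying cis-element-driven reporter units were dosed for 24 h; gain or loss of signal fitted against DMSO control.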

The nature of test [3]: ATG_ISRE_CIS: Attagene CIS-FACTORIAL HepG2 Assay for human Interferon Regulatory Factor 1 (IRF1) binding to an Interferon-Stimulated Response Element (ISRE) (AID 2282948). The note with it: HepG2 ISRE cis-reporter (Attagene), mRNA transcription readout; actives raise or lower the signal. Summed up:
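Endogenous transcription factor activity read as reporter transcript abundance via RT-PCR and capillary electrophoresis. HepG2 cells transiently transfected, 24 h chemical exposure. Gain or loss fitted against DMSO baseline.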

Test [4] can be described thus: ATG_M_32_CIS: Attagene CIS-FACTORIAL HepG2 Assay for M32 Transcription Factor (Internal Marker) (AID 2282949).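 Further: background control marker of the multiplexed CIS panel rather than a real target.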 As to conditions: HepG2 Attagene cis-factorial M32 reporter, mRNA; actives raise or lower the signal. The method, boiled down: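 Using DMSO as baseline, bidirectional curve fits were applied to reporter mRNA signals. These came from transiently transfected HepG2 cells exposed for 24 h, with RNA analysed by RT-PCR, FAM primer extension, HpaI digestion and CE.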

A short description of test [5]: ATG_M_06_CIS: Attagene CIS-FACTORIAL HepG2 Assay for M06 Transcription Factor (Internal Marker) (AID 2282950). The note with it: HepG2 Attagene CIS-FACTORIAL M06 internal marker reporter; actives raise or lower the signal. The method, boiled down:
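One of many multiplexed endpoints: HepG2 reporter mRNA after 24 h dosing, detected by RT-PCR and capillary electrophoresis fluorescence; gain or loss of signal analysed against DMSO.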

Test [6] deals with Hypoxia-inducible factor 1-alpha (Homo sapiens) (UniProt Q16665). As to the kind of experiment: ATG_HIF1a_CIS: Attagene CIS-FACTORIAL HepG2 Assay for human Hypoxia Inducible Factor 1 (HIF1A) (AID 2282951). As to conditions: HepG2 Attagene cis-factorial HIF1a reporter transcription; actives raise or lower the signal. Summed up:
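In this multiplexed cell assay, HepG2 cells bearing transfected cis reporters are dosed for 24 h and reporter mRNA is read by RT-PCR plus capillary electrophoresis; signal increases and decreases are both scored against DMSO.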

The target of test [7] is Hepatocyte nuclear factor 6 (Homo sapiens) (UniProt Q9UBC0). The test can be described thus: ATG_HNF6_CIS: Attagene CIS-FACTORIAL HepG2 Assay for human Hepatocyte Nuclear Factor 6 (HNF6) (AID 2282952). As to conditions: HepG2 Attagene cis-factorial HNF6 reporter transcription; actives raise or lower the signal. Summed up: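 Activity values derive from bidirectional fitting against DMSO of reporter mRNA levels, measured by capillary electrophoresis of labelled RT-PCR products from HepG2 cells exposed 24 h.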

Test [8] deals with Heat shock factor protein 1 (Homo sapiens) (UniProt Q00613). As to the kind of experiment: ATG_HSE_CIS: Attagene CIS-FACTORIAL HepG2 Assay for human Heat Shock Transcription Factor 1 (HSE) (AID 2282953). As to conditions: HepG2 HSE cis-reporter, Attagene RNA transcription; actives raise or lower the signal. Summed up:
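Using HepG2 with transfected cis-driven reporter constructs, compound effects on endogenous factor activity are scored as reporter mRNA change at 24 h. Detection: RT-PCR, HpaI digestion, capillary electrophoresis; bidirectional fitting to DMSO.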

The nature of test [9]: ATG_MRE_CIS: Attagene CIS-FACTORIAL HepG2 Assay for human Metal Responsive Element (MRE) (AID 2282954). As to conditions: HepG2 MRE cis-reporter transcription, Attagene multiplex; actives raise or lower the signal. Summed up: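 RT-PCR/capillary electrophoresis readout of reporter mRNA, 24 h post-dosing, in HepG2 cells transfected with multiplexed cis-regulated reporter constructs. Gain or loss of signal fitted bidirectionally against DMSO baseline.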

The nature of test [10]: ATG_PBREM_CIS: Attagene CIS-FACTORIAL HepG2 Assay for human Phenobarbital-responsive Enhancer Module (PBREM) (AID 2282955). As to conditions: HepG2 PBREM cis-reporter, Attagene multiplexed transcription; actives raise or lower the signal. Summed up: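 After a 24 h incubation with test chemical, transfected HepG2 cells yield total RNA; reporter-specific RT-PCR products are fluorescently labelled, HpaI-digested and resolved by capillary electrophoresis against ROX size standards.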

Test [11] deals with Paired box protein Pax-6 (Homo sapiens) (UniProt P26367). As to the kind of experiment: ATG_Pax6_CIS: Attagene CIS-FACTORIAL HepG2 Assay for human Paired Box 6 (PAX6) (AID 2282956). The note with it: HepG2 CIS-FACTORIAL PAX6 reporter transcription, RNA readout; actives raise or lower the signal. The method, boiled down: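 Read-out is reporter transcript level, measured by RT-PCR with fluorescent primer extension and capillary electrophoresis after 24 h dosing of transfected HepG2 cells. Activity in either direction fitted relative to DMSO control.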

Test [12] in a line: ATG_PXRE_CIS: Attagene CIS-FACTORIAL HepG2 Assay for human Pregnane X Receptor Element (PXRE) (AID 2282957). As to conditions: HepG2 Attagene CIS-FACTORIAL PXRE reporter, mRNA; actives raise or lower the signal. Summed up:
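Fluorescent capillary electrophoresis of amplified reporter cDNA gave the signal, collected 24 h after dosing HepG2 cells that held transfected cis-element reporter constructs.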

Test [13] is described as follows: ATG_PPRE_CIS: Attagene CIS-FACTORIAL HepG2 Assay for human Peroxisome Proliferator-activated Response Element (PPRE) (AID 2282958). The note with it: HepG2 PPRE cis-element reporter, Attagene transcription factor profiling; actives raise or lower the signal. Summed up: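 Multiplexed reporter transcription units under cis-regulatory promoters were transfected into HepG2 cells to capture endogenous factor activity. A 24 h incubation preceded RNA isolation and fluorescent RT-PCR fragment analysis.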

Test [14] can be described thus: ATG_RORE_CIS: Attagene CIS-FACTORIAL HepG2 Assay for human RAR-related Orphan Receptor Element (RORE) (AID 2282959). As to conditions: HepG2 Attagene cis-factorial RORE reporter, mRNA; actives raise or lower the signal. Summed up: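 Fluorescence intensity of reporter-specific cDNA fragments, separated by capillary electrophoresis, gives the signal. Source: HepG2 liver cells transiently transfected with cis-element reporters and exposed 24 h; DMSO-normalized bidirectional fit.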

Test [15] is described as follows: ATG_Sox_CIS: Attagene CIS-FACTORIAL HepG2 Assay for human SRY-box transcription factor (SOX) (AID 2282960). As to conditions: HepG2 Attagene cis-factorial SOX reporter, mRNA; actives raise or lower the signal. Summed up: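 After 24 h of chemical treatment, transfected HepG2 reporter cells are lysed for total RNA. Transcript levels come from RT-PCR with labelled primer extension and capillary electrophoresis, analysed bidirectionally versus DMSO.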

In test [16] the target is Transcription factor Sp1 (Homo sapiens) (UniProt P08047). As to the kind of experiment: ATG_Sp1_CIS: Attagene CIS-FACTORIAL HepG2 Assay for human Specificity Protein 1 (Sp1) (AID 2282961). The note with it: HepG2 Sp1 cis-reporter transcription, actives raise or lower the signal. The method, boiled down:
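Sp1-driven reporter mRNA, read as capillary electrophoresis fluorescence after RT-PCR, in transiently transfected HepG2 cells dosed for 24 h; signal change in either direction relative to DMSO.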

Test [17] in a line: ATG_SREBP_CIS: Attagene CIS-FACTORIAL HepG2 Assay for human Sterol Regulatory Element Binding (SREBP) (AID 2282962). The note with it: HepG2 Attagene cis-factorial SREBP reporter, mRNA; actives raise or lower the signal. Summed up: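 Endogenous SREBP activity read as cis-element-driven reporter transcript in transiently transfected HepG2, 24 h post-dosing; quantified via RT-PCR plus capillary electrophoresis of fluorescent fragments. Gain or loss of signal fitted relative to DMSO baseline.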

Test [18] concerns the target Signal transducer and activator of transcription 3 (Homo sapiens) (UniProt P40763). The test can be described thus: ATG_STAT3_CIS: Attagene CIS-FACTORIAL HepG2 Assay for human Signal Transducer and Activator of Transcription 3 (STAT3) (AID 2282963). The note with it: HepG2, Attagene cis-factorial STAT3 reporter transcription; actives raise or lower the signal. The method, boiled down: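 Readout: fluorescent reporter mRNA fragments resolved by capillary electrophoresis. Setup: HepG2 transfected with MRTUs reporting endogenous transcription-factor activity, dosed 24 h. Gain or loss of signal fitted bidirectionally against DMSO control.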

Test [19] in a line: ATG_TA_CIS: Attagene CIS-FACTORIAL HepG2 Assay for human TA Basal Promoter (AID 2282964). The note with it: HepG2 Attagene CIS-factorial TA basal promoter reporter; actives raise or lower the signal. The method, boiled down:
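Transient MRTU transfection of HepG2 preceded 24 h compound exposure. Reporter mRNA levels were then read by RT-PCR with capillary electrophoresis, and this background-control endpoint was fitted bidirectionally to DMSO.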

The nature of test [20]: ATG_TCF_b_cat_CIS: Attagene CIS-FACTORIAL HepG2 Assay for human T-Cell-Factor with beta-catenin (TCF/b-cat) (AID 2282965). As to conditions: HepG2 TCF/beta-catenin cis-reporter transcription, actives raise or lower the signal. Summed up:
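Cells of the HepG2 line carry transiently transfected reporter units whose promoters respond to endogenous factors. Twenty-four hours post-dosing, reporter mRNA induction is measured by fluorescent RT-PCR and capillary electrophoresis, with DMSO as baseline.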

The source made the active and inactive calls. How the source made its calls: active means hit-call score of the fitted dose curve at least 0.9, where 1 is the maximum; inactive means score below 0.9.

Chain of Hypoxia-inducible factor 1-alpha (Homo sapiens) (Q16665 whole entry, looked up): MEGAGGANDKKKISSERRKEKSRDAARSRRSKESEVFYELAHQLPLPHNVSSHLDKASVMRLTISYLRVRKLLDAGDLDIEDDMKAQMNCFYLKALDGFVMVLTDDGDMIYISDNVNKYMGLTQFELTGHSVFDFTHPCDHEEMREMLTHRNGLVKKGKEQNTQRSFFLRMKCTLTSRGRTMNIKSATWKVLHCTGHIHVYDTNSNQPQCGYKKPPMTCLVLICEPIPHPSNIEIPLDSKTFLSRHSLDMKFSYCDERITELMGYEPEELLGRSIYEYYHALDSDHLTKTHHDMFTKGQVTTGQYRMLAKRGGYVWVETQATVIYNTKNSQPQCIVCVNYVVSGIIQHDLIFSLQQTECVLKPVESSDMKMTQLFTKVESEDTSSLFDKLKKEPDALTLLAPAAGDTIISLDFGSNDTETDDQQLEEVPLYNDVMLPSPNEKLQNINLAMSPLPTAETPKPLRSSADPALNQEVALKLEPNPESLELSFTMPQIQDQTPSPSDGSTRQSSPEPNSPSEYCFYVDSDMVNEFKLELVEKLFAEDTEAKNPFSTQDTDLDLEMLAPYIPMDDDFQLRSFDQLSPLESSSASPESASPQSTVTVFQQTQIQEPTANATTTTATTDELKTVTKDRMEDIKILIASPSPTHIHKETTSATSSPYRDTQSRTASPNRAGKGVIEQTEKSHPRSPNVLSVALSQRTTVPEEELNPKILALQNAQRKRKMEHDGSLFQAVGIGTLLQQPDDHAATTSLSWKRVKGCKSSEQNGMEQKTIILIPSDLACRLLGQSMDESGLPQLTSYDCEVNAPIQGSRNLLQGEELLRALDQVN
Chain of Transcription factor Sp1 (Homo sapiens) (P08047 whole entry, looked up): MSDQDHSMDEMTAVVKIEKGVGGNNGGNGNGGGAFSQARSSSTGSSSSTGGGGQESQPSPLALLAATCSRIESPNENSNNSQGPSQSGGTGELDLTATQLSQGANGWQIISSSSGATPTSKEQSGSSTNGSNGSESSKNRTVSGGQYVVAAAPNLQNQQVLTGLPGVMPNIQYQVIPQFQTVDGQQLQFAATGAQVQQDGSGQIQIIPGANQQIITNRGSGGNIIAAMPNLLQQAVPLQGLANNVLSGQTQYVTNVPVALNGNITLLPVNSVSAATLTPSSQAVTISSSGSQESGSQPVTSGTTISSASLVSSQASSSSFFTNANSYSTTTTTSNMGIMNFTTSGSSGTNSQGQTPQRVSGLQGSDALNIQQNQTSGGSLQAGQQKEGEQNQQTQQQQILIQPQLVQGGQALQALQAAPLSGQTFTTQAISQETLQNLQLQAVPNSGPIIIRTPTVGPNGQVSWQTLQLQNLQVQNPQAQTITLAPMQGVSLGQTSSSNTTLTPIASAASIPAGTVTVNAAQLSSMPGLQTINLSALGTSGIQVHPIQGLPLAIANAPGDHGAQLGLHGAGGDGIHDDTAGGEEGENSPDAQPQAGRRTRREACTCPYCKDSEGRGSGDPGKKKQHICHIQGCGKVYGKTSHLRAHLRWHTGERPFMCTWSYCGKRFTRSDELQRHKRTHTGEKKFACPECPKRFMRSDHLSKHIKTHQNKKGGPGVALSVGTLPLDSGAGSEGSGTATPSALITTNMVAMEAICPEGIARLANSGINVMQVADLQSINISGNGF
Chain of Paired box protein Pax-6 (Homo sapiens) (P26367 whole entry, looked up): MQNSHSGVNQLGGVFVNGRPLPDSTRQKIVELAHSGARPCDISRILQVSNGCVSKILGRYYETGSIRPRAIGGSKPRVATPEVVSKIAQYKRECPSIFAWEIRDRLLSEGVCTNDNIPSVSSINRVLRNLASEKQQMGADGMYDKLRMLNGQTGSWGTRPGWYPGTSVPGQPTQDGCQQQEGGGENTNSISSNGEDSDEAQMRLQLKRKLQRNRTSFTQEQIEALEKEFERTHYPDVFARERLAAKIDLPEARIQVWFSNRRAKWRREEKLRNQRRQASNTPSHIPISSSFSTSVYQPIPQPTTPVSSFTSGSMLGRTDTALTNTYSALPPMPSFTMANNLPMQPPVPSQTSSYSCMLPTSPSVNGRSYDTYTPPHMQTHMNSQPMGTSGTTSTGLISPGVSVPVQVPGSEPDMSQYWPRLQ
Chain of Hepatocyte nuclear factor 6 (Homo sapiens) (Q9UBC0 whole entry, looked up): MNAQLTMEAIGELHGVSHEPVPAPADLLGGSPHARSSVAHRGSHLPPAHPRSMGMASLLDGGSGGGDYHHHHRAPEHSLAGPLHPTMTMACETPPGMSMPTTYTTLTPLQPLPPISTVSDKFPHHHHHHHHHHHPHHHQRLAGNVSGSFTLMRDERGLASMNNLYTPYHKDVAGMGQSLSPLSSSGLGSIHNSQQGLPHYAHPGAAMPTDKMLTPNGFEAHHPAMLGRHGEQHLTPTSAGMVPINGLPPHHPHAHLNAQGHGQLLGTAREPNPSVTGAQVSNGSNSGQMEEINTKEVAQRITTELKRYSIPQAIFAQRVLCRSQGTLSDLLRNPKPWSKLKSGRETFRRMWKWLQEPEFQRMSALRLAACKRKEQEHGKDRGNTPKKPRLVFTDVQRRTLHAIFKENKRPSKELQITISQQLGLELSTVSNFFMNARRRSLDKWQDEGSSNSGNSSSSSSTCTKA
Chain of Heat shock factor protein 1 (Homo sapiens) (Q00613 whole entry, looked up): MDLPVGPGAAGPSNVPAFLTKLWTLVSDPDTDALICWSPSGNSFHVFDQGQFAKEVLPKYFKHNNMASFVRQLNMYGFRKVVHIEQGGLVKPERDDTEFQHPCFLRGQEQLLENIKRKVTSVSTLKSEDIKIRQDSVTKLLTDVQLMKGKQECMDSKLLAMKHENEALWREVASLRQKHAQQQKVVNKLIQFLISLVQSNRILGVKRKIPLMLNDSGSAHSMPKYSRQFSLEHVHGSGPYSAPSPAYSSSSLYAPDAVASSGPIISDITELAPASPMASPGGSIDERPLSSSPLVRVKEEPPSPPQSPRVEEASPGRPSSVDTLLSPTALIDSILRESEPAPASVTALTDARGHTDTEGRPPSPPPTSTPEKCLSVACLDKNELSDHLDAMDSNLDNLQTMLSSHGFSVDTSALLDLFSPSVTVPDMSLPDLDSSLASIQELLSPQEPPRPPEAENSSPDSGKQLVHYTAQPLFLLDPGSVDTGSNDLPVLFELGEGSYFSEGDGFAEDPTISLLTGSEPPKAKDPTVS
Chain of Signal transducer and activator of transcription 3 (Homo sapiens) (P40763 whole entry, looked up, the tested form may be a part): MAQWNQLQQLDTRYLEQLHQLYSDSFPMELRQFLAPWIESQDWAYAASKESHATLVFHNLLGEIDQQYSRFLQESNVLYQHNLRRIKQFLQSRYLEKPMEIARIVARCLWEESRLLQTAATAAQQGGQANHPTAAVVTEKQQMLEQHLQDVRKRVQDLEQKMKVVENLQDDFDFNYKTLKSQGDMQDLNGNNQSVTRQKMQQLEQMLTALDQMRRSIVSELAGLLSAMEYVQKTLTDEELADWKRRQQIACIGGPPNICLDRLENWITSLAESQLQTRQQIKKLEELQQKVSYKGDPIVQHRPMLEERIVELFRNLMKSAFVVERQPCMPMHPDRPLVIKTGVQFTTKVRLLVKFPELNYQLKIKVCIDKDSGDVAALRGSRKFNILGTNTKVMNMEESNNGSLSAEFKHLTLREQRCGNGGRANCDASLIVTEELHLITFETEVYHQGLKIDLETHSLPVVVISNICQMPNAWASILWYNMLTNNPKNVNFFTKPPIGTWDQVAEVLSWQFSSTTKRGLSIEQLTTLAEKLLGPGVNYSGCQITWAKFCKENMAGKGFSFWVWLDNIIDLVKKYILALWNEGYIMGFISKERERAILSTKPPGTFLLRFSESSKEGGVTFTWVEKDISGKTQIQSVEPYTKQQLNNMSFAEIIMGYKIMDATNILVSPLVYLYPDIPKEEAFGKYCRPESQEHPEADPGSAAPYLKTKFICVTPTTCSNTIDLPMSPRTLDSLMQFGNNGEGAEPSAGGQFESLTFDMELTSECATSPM
Chain of Bile acid receptor (Homo sapiens) (Q96RI1 whole entry, looked up): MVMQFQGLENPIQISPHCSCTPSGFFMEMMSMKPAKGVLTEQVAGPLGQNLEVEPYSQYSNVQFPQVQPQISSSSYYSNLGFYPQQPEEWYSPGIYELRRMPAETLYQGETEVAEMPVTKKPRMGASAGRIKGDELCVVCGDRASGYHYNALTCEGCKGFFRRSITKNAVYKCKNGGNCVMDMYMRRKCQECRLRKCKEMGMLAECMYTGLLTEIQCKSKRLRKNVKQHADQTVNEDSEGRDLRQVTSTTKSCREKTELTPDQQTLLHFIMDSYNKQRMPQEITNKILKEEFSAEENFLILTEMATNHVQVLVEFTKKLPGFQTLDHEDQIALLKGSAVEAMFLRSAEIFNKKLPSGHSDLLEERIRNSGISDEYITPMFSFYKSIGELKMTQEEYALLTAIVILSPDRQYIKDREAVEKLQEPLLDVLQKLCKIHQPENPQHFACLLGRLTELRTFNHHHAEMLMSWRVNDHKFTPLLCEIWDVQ

On to `CCC(C)S` (stereo not given), for which the call in test [1], in test [2], in test [3], in test [4], in test [5] and in [6] was inactive. Moreover, the outcome in [7], in [8], in test [9], in [10], in test [11] and in [12] was inactive. Also, the result in test [13], in [14], in [15], in test [16], in test [17] and in test [18] was inactive. Moreover, the result in test [19] and in [20] was inactive.
With `CS(C)=O`, the compound was called inactive in test [1], in test [2], in test [3], in test [4], in test [5] and in [6]. Also, the outcome in test [7], in [8], in test [9], in test [11], in test [12] and in test [13] was inactive. The compound was classed as inactive in test [14], in test [15], in test [16], in test [18], in test [19] and in test [20].
`CC(C)(C)OC(=O)c1ccc(O)cc1`: the outcome in test [1], in test [2], in [3], in test [4], in test [6] and in test [7] was inactive. Besides, the outcome in test [10], in test [11], in test [12], in [15], in test [16] and in test [17] was inactive. Further, the result in [18] and in test [20] was inactive. Moreover, the AC50 in [8] is 159 µM (active); in test [9] it was 100 µM (active); in [13], 87.7 µM (active); in test [14], 72.5 µM (active).
With `C=C(C)C(=O)OCC(CC)(COC(=O)C(=C)C)COC(=O)C(=C)C`, the outcome in [1], in test [2], in [3], in [4], in test [6] and in [7] was inactive. Besides, the call in test [8], in test [9], in test [10], in test [11], in test [13] and in test [14] was inactive. Moreover, the compound was called inactive in [15], in test [16], in test [17], in [18], in [19] and in [20]. Moreover, the AC50 in [12] was 10.6 µM (active).

Source of the values: PubChem BioAssay (EPA / NIEHS).
